HT1080NT lethal: qHTS for induction of synthetic lethality in tumor cells producing 2HG: qHTS for the HT-1080-NT fibrosarcoma cell line; HT-1080-NT fibrosarcoma viability, CellTiter-Glo ATP luminescence, 48 h; Potency, µM (titrated, usually from 46.1 µM), inactives show at the top dose activity, negative = less viability, actives largely listed as cytotoxic; actives 1.6% (n = 360,000);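 also: NT is the 2HG producing partner of a matched IDH1 knockdown line; 0% = DMSO-treated cells and -100% = media-only wells without cells; nearly all actives have a fitted effect of over 55% in size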
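Compounds were tested in concentration-response format on HT-1080-NT cells for 48 hours at 37 degrees C. Cell viability came from CellTiter-Glo luminescence; curves were classified by r2, response magnitude and activity.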
TDP1 cell CPT: qHTS for Inhibitors of human tyrosyl-DNA phosphodiesterase 1 (TDP1): qHTS in cells in presence of CPT; Potency, µM (top dose mostly 46.2 µM), for inactives: at the top dose activity change, negative = growth inhibition, most hits filed as inhibitors; actives 12% (n = 420,000); AID 686979, 2013; chicken DT40 Tdp1-/-;hTDP1 cells + 20 nM CPT, ATP luminescence, 48 h; also: nearly all actives have a fitted effect of over 55% in size
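Cell growth measured by CellTiter-Glo luminescence after a minimum 48 h, 37 C compound exposure with 20 nM CPT in Tdp1-knockout DT40 cells stably expressing hTDP1, seeded 400/well; qHTS titration format.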
DT40 TDP1 no CPT: qHTS for Inhibitors of human tyrosyl-DNA phosphodiesterase 1 (TDP1): qHTS in cells in absence of CPT. DT40 Tdp1-/- hTDP1 cells, no CPT, ATP luminescence, 48 h. Potency, µM (doses to about 46.2 µM), inactives show top-dose activity change, negative = growth inhibition, actives largely listed as inhibitors. actives 15% (n = 420,000). AID 686978, 2013; also: nearly all actives have a fitted effect of over 55% in size
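Chicken DT40 Tdp1-/- cells stably complemented with human TDP1 were seeded at 400 cells/well with DMSO in place of 20 nM camptothecin. After compound pinning, cells grew at least 48 hr at 37 °C; viability read by CellTiter-Glo luminescence.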
HT1080 IDH1KD tx: qHTS for induction of synthetic lethality in tumor cells producing 2HG: qHTS for the HT-1080-IDH1KD cell line; HT-1080 IDH1 knockdown viability, ATP luminescence, 48 h; Potency, µM (doses to about 46.1 µM), inactives show at the top dose activity, negative = toxicity, actives largely listed as cytotoxic; actives 2% (n = 360,000); AID 686971, 2013;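 also: 0% = DMSO wells and -100% = cell-free medium wells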
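Viability of IDH1-knockdown HT-1080 fibrosarcoma cells was assessed by CellTiter-Glo after 48 h at 37 °C with titrated compound; concentration-effect curves were classified by fit quality and response size.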
KB-3-1 cytotox: qHTS assay for MDR1-selective chemotherapeutics: Primary screen using the parental adenocarcinoma cell KB-3-1 | Potency, µM (top dose mostly 46.1 µM), hits mostly cytotoxic | actives 1.4% (n = 400,000) | KB-3-1 viability, CellTiter-Glo ATP luminescence, 72 h; also: nearly all actives have a fitted effect of over 60% in size
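Multi-concentration cytotoxicity screen in KB-3-1 cells grown in DMEM lacking phenol red with 10% FBS. After 72 h at 37 °C with compound, ATP-dependent luminescence was recorded.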
KB-V1 MDR tox: qHTS assay for MDR1-selective chemotherapeutics: Primary screen using the drug-selected MDR subline cells KB-V1. KB-V1 MDR cells viability, CellTiter-Glo, 72 h. Potency, µM (doses to about 46.1 µM), most hits filed as cytotoxic. actives 3.4% (n = 400,000). AID 1347076, 2019; also: nearly all actives have a fitted effect of over 60% in size
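Compound-treated KB-V1 multidrug-resistant cells, 72 h, 37 degrees C; viability by CellTiter-Glo. Fitted qHTS curves give the values.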
Numbers without * were called inactive; i = inactive; ? = inconclusive; · = no result given; [ ] = another dose, or the depositor's remark. Compounds with a hit are over-represented: about 19% of the library has one in this group of screens. Calls follow the shape of the dose curve; as a rule, active = well fitted curve in the direction sought with a large enough effect; inconclusive = small, poorly fitted or top-dose-only effect, or another doubt; inactive = no such curve, though single readings can be large; an effect the other way counts as inactive or inconclusive. Unless noted, % is scaled to controls: 0 for no effect and ±100 for the full control effect; potency is read from the fitted curve at half-maximal effect.

SMILES | HT1080NT lethal | TDP1 cell CPT | DT40 TDP1 no CPT | HT1080 IDH1KD tx | KB-3-1 cytotox | KB-V1 MDR tox
Cc1ccc(S(=O)(=O)N(CCC(=O)NCc2ccccc2F)c2ccccc2)cc1 | 7.8%[9.24 µM] | ? | ? | 0.5% | i | i
CC(C)Oc1ccc(C(=O)Nc2nnc(C3=COCCO3)o2)cc1 | 0.3% | 18.4µM* | ? | -3.8% | ? | i
COc1ccc(S(=O)(=O)N2c3cc(Cl)ccc3Oc3nc4ccccc4nc32)cc1 | ? | 0.731µM* | 1.64µM* | 0.92µM* | 2.06µM* | 7.31µM*
CCC(C)(C)C1CCc2[nH]nc(C(=O)NC3CCCC3)c2C1 (stereo not given) | 2.8% | 16.4µM* | ? | 3.1% | i | i
Cc1ccc(-c2nc3ccc(Cl)cn3c2Cc2ccccc2C(F)(F)F)cc1 | ? | -26.0% | ? | -22.9% | i | i
Cc1cccc(N(C)c2nc3ccccc3c3nnc(C)n23)c1 | · | ? | 29.1µM* | · | i | i
CCCCN1C2=NC(c3ccccc3)CN2c2ccccc21 (stereo not given) | -0.9% | ? | 25.9µM* | -4.6% | i | i
COc1ccc(CCNC(=O)CSc2nnc3ccc(-c4cccnc4)nn23)cc1 | -2.2% | -7.1% | 11.6% | 13.7% | i | i
Fc1ccc2[nH]c(-c3cccs3)cc2c1 | · | -5.5% | -7.1% | · | i | i
CC1Sc2ccc(S(=O)(=O)N3CCC(C(=O)Nc4cccc(Cl)c4)CC3)cc2NC1=O (stereo not given) | ? | ? | 18.4µM* | ? | 14.6µM* | i
O=C1COc2ccc(C(=O)COc3ccc(Cl)cc3Br)cc2N1 | 0.8% | ? | ? | -16.0% | i | i
Cc1ccc(S(=O)(=O)NCc2ccccc2)cc1C(=O)N1CCN(S(=O)(=O)c2ccccc2F)CC1 | -6.0% | 11.6µM* | ? | -3.1% | i | i
Cc1cc(OCc2cc(C(=O)NC3CCC3)no2)cc(C)c1Cl | 6.5% | ? | ? | 0.0% | i | i
Cc1ccc(C(=O)NCC(=O)NCC(c2cccs2)N(C)C)cc1C (stereo not given) | -5.9% | -19.1% | -2.0% | -9.6% | i | 14.6µM*
Cc1cc2c(cc1S(=O)(=O)N(C)C1CCCCC1)OCC(=O)N2 | 8.3% | ? | 23.1µM* | 0.3% | i | i
CC(C)(C)C(=O)CSc1nc2c(c(-c3cccs3)c1C#N)CCC2 | -1.2% | ? | 23.1µM* | -0.1% | i | i
CN1CCN(c2ncc3nc(-c4ccc(Cl)cc4)c(=O)n(C)c3n2)CC1 | · | 20.6µM* | ? | · | · | ·
O=C(N/N=C/c1ccc([N+](=O)[O-])o1)c1cc2c(ccc3ccccc32)o1 | -0.3% | 10.3µM* | ? | 7.9% | i | i
O=C1CC(=O)Nc2cc(S(=O)(=O)Nc3cccc(Br)c3)ccc2N1 | · | -19.6% | -6.3% | · | i | i
C[C@H](NC(=O)Cc1ccccc1)C(=O)N1CCC2(CC1)NCCc1[nH]cnc12 | 11.5% | -21.8% | 0.7% | 10.9% | i | i
COc1cccc(NC(=O)CSc2nc3c(c(=O)n2C)SC(C)C3)c1 (stereo not given) | -0.3% | ? | ? | -0.7% | i | i
O=C(O)c1ccc(S(=O)(=O)Nc2ccc3c(c2)OCCO3)cc1 | 24.1% | 6.1% | 6.2% | 16.9% | i | ?
CCOc1ccc(/C=N/n2cc(-c3ccccc3)[nH]c2=S)cc1 | -12.6% | 2.59µM* | 5.17µM* | -13.6% | i | i
Cc1ccc(NC(=O)CSc2cn(CC(=O)N3CCOCC3)c3ccccc23)cc1Cl | · | 20.6µM* | 20.6µM* | · | · | ·
COc1ccc2c(c1)-c1nc(NC(=O)c3cc(OC)c(OC)c(OC)c3)sc1CC2 | · | ? | 18.4µM* | · | · | ·
SMILES | HT1080NT lethal | TDP1 cell CPT | DT40 TDP1 no CPT | HT1080 IDH1KD tx | KB-3-1 cytotox | KB-V1 MDR tox
CC(C)Cc1ccc(CN2CCCC(NC(=O)c3ccoc3)C2)cc1 (stereo not given) | 0.0% | 11.6µM* | 13µM* | -7.1% | · | ·
COc1ccccc1CNC(=O)CSc1ccc(-c2sc(-c3ccccc3)nc2C)nn1 | · | ? | 18.4µM* | · | i | i
CCOc1ccc(C(=O)Nc2ccc(N3CCN(C(C)=O)CC3)cc2)cc1[N+](=O)[O-] | 16.0% | ? | ? | 7.9% | i | ?
COc1ccc(OC)c(NC(=O)CSc2nnnn2-c2ccc3c(c2)OCO3)c1 | ? | -29.1% | -17.7% | 0.0% | ? | ?
CCOC(=O)CNc1nc(C(C)(C)C)nc2c1nnn2Cc1ccccc1 | -28.9% | ? | ? | ? | ? | i
Clc1cccc(CNc2ccn3nc(-c4cccs4)cc3n2)c1 | -27.4% | -24.1% | ? | ? | i | i
COc1ccc(-c2cn3c(C)c(C(=O)N4CCN(c5ccccc5)CC4)sc3n2)cc1 | 0.0% | ? | ? | -7.3% | i | i
Cc1occc1C(=O)NNC(=S)Nc1cccc([N+](=O)[O-])c1 | ? | ? | 23.1µM* | ? | i | i
Cc1[nH]c2ccccc2c1CN1CCC(CO)(Cc2ccccc2)CC1 | -0.8% | 13µM* | ? | -1.2% | i | i
CC(=O)Nc1ccc(NC(=O)C(C)c2cccc(C(=O)c3ccccc3)c2)cc1 (stereo not given) | 15.2% | 17.8% | -25.9% | 4.1% | i | i
Nc1nc2ccccc2cc1C(=O)NCc1ccc(Cl)cc1Cl | ? | 16.4µM* | 5.8µM* | -25.9% | ? | i
COc1cc2c(cc1OC)C(c1ccccc1C(F)(F)F)CC(=O)N2 (stereo not given) | -20.4% | -3.2% | ? | -16.1% | i | i
CCCCOc1ccc(CNC(=O)Cc2ccc(NC(=O)N3CCSc4ncccc43)cc2)cc1 | · | ? | ? | · | i | i
COc1ccccc1N(Cc1cc(=O)[nH]c2ccccc12)C(=O)c1cccc([N+](=O)[O-])c1 | -2.6% | 20.6µM* | ? | -20.7% | i | i
O=C1CCC(C(=O)N2CCCCCC2)CN1Cc1cccc(C(F)(F)F)c1 (stereo not given) | -1.7% | -17.9% | 0.8% | -1.4% | i | i

Compound activity deposited in PubChem by National Center for Advancing Translational Sciences (NCATS).
